High-throughput results as filed in PubChem BioAssay.
Sampled rows, rich in hits. Any-hit rate of the full collection: about 8%.
SARS PLP yeast: qHTS of Yeast-based Assay for SARS-CoV PLP. S. cerevisiae expressing SARS-CoV PLpro, growth rescue. Potency, µM (titrated, usually from 32.9 µM), most hits filed as activators. 330,000 tested, 0.19% active. AID 485353, 2010; calls by dose curve; further: nearly all actives have a fitted effect of over 55% in size
HCMV antiviral: qHTS Assay for inhibitors of the human cytomegalovirus (HCMV); 410,000 tested, 4.5% active; activity change, negative = inhibition, % at 57.5 µM; AID 1259415, 2018; HFF cells, HCMV-luciferase reporter, 72 h; active compounds read low; in the data active means activity change below about -60%; inconclusive means no clear call, values can overlap the other calls; inactive means above about -39%
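After 16 h attachment at 37C, HFF cells received test compound and HCMV-luciferase (1 PFU/cell); reporter luminescence read 72 h later, data normalized against buffer-only and known inhibitor Salinomycin.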
LASV entry inh: qHTS for Inhibitors of binding or entry into cells for Lassa Virus; Lassa virus pseudotype entry inhibition, cell reporter; Potency, µM (highest dose often 37.9 µM), actives largely listed as inhibitors; 300,000 tested, 1.2% active; AID 540256, 2011; calls by dose curve; tested in HEK293 cells; further: nearly all actives have a fitted effect of over 50% in size
FMDV inh: High Throughput Screening for Foot and Mouth Disease Virus Antivirals; FMDV antiviral cell-based qHTS; Potency, µM (series often up to 57.9 µM), most hits filed as inhibitors; 410,000 tested, 1.2% active; calls by dose curve; tested in HEK293T cells; further: read-out not given here; nearly all actives have a fitted effect of over 45% in size
MARV entry inh: qHTS for inhibitors of binding or entry into cells for Marburg Virus. Marburg virus pseudotyped entry inhibition, cell reporter. Potency, µM (series often up to 37.8 µM), actives largely listed as inhibitors. 300,000 tested, 1.8% active. AID 540276, 2011; calls by dose curve; tested in HEK293 cells
HCV inhibitor: qHTS Assay for Inhibitors of Hepatitis C Virus (HCV). Huh7.5.1 HCVcc-Cre infection, luciferase reporter, 44 h. Potency, µM (series often up to 41.8 µM), actives largely listed as inhibitors. 340,000 tested, 3.4% active. AID 651820, 2012; active means well fitted inhibition curve with a large enough effect; inconclusive means small, poorly fitted or top-dose-only effect, or another doubt; inactive means no such curve, though single readings can be large or run the other way
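Infectious HCV cell culture screen: compound-treated cells (1,000/well, pre-plated 4 h) are infected with HCVcc-Cre at roughly 0.5 moi and grown 44 h. Infection is quantified by luciferase signal after 15 min substrate incubation at room temperature.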
Each line names hits and unclear results; the compound was inactive in the other large screens.

CC(=O)c1ccccc1-c1ccc2c(c1)CC(CNC(=O)c1cc(C)on1)O2 (stereo not drawn)	none (no result: SARS PLP yeast, HCMV antiviral, LASV entry inh, MARV entry inh, HCV inhibitor)
O=C(Nc1ccc2oc(-c3cc(Br)ccc3Cl)nc2c1)c1cc2ccccc2o1	MARV entry inh inconclusive (no result: SARS PLP yeast, HCV inhibitor)
OCCN1CCN(C2Cc3cc(Cl)ccc3Sc3ccc(Cl)cc32)CC1 (stereo not drawn) (tested in a mixture with another compound)	LASV entry inh inconclusive, MARV entry inh inconclusive, HCV inhibitor inconclusive (no result: HCMV antiviral)
CCOc1ccc(-c2cc(NC(=O)c3cccc(Cl)c3)c(C(=O)OC)s2)cc1	none (no result: SARS PLP yeast, HCV inhibitor)
COC(=O)c1[nH]c(C)c(/C(O)=C2\C(=O)C(=O)N(CCN3CCOCC3)[C@H]2c2cccnc2)c1C	none (no result: SARS PLP yeast, HCMV antiviral, LASV entry inh, FMDV inh, HCV inhibitor)
O=C(c1ccc(N2CCC(NCCCn3ncc4ccccc43)CC2)cc1)N1CCOCC1	none (no result: SARS PLP yeast, HCMV antiviral, LASV entry inh, MARV entry inh, HCV inhibitor)
CN(C)S(=O)(=O)c1ccc(NC(=O)c2ccc(Br)o2)cc1	LASV entry inh inconclusive (no result: HCMV antiviral)
COc1ccc(N2C(=O)C(CN3CCCCC3)C2c2ccccc2)cc1 (stereo not drawn)	none (no result: LASV entry inh, MARV entry inh)
CCCCn1c(=N)n(CC(=O)c2ccc([N+](=O)[O-])cc2)c2ccccc21	HCMV antiviral -103.7 (no result: LASV entry inh, FMDV inh, MARV entry inh, HCV inhibitor)
CCOCCCn1c(SCC(=O)Nc2ccccc2OC)nc2c(oc3ccccc32)c1=O	FMDV inh inconclusive (no result: SARS PLP yeast, LASV entry inh, HCV inhibitor)
CCCNC(=O)CSc1ccc(S(=O)(=O)N(C)C2CCCCC2)cn1	none (no result: SARS PLP yeast, LASV entry inh, MARV entry inh, HCV inhibitor)
Cn1cc([N+](=O)[O-])c(C(=O)Nc2nccs2)n1	HCMV antiviral -96, HCV inhibitor inconclusive (no result: LASV entry inh, MARV entry inh)
CCOc1ccc(-c2cc(C(=O)N3CCN(S(=O)(=O)c4cc(Cl)ccc4OC)CC3)[nH]n2)cc1	HCMV antiviral inconclusive, LASV entry inh inconclusive (no result: SARS PLP yeast, MARV entry inh, HCV inhibitor)
COC(=O)[C@@H]1[C@@H](C#N)C2(c3ccccc3-c3ccccc32)N(c2ccc(Cl)cc2)N1C#N	LASV entry inh inconclusive, FMDV inh 25µM, MARV entry inh inconclusive, HCV inhibitor inconclusive
COc1cc2c(cc1OC)C(c1ccccc1)N(C(=O)CCl)CC2 (stereo not drawn)	HCMV antiviral -99, LASV entry inh inconclusive, FMDV inh 7.1µM, MARV entry inh inconclusive
C=CC(=O)Nc1ccc(Nc2nc(NC3CCC(N(C)C)CC3)nc3c2ncn3C(C)C)cc1 (stereo not drawn)	HCV inhibitor 1.3µM (no result: HCMV antiviral, LASV entry inh, MARV entry inh)
CC(=NNc1nc2ccccc2s1)c1ncccn1	HCMV antiviral -97, LASV entry inh 1µM, MARV entry inh inconclusive, HCV inhibitor inconclusive (no result: SARS PLP yeast)
Cc1cccc(NS(=O)(=O)c2ccc3c(c2)CCN3C(=O)C2CCC2)c1	HCMV antiviral -66.3, LASV entry inh inconclusive, MARV entry inh inconclusive (no result: SARS PLP yeast, HCV inhibitor)
COc1ccc(-c2cc(N)n(S(=O)(=O)c3c(F)c(F)c(F)c(F)c3F)n2)cc1OC	HCMV antiviral -102, LASV entry inh inconclusive, FMDV inh inconclusive, MARV entry inh 2.3µM, HCV inhibitor inconclusive
CN(C)/C=N/c1nc(-c2ccc3c(c2)OCO3)cs1	LASV entry inh inconclusive, HCV inhibitor inconclusive
COc1ccc(-c2noc(-c3ccc(NCCc4ccccc4)c([N+](=O)[O-])c3)n2)cc1OC	none (no result: SARS PLP yeast, HCV inhibitor)
Cc1cc(N2CCN(S(=O)(=O)c3ccc(Br)cc3)CC2)n2ncnc2n1	HCV inhibitor inconclusive
CN(Cc1ccccc1F)c1nc(-c2cccs2)nc2ccccc12	HCMV antiviral -60.0, FMDV inh inconclusive, HCV inhibitor inconclusive
COc1cc(C(=O)ONC(=O)c2ccc(OC(F)F)cc2)cc(OC)c1OC	LASV entry inh 9.2µM, MARV entry inh inconclusive
CC(=O)Nc1ccc(S(=O)(=O)N2CCN(c3nc(NC4CCCC4)c4ccccc4n3)CC2)cc1	LASV entry inh inconclusive, FMDV inh inconclusive, MARV entry inh inconclusive, HCV inhibitor 7.94µM
Cc1cccc(CNC(=O)c2cnn(-c3ncc(C)c(-c4cccs4)n3)c2C2CC2)n1	none (no result: SARS PLP yeast, HCMV antiviral, LASV entry inh, MARV entry inh, HCV inhibitor)
CCN(CC)CCOCCOc1cc(C)c(Cl)c(C)c1	HCMV antiviral -72, MARV entry inh inconclusive, HCV inhibitor 11µM (no result: FMDV inh)
c1ccc2c(c1)ccc1[nH]c3c(c12)CCCC3	LASV entry inh 0.63µM, MARV entry inh 0.5µM, HCV inhibitor inconclusive (no result: SARS PLP yeast)
COc1ccc(CNC(=O)CSc2nnc3c(n2)[nH]c2ccccc23)cc1	none
c1ccc(-c2nc(-c3ccccn3)nc(-c3ccccn3)n2)nc1	none
O=C(NCCc1ccc(F)cc1)Nc1ccccc1Cl	HCMV antiviral -63
CCCCOc1cccc(C(=O)Nc2ccc(NC(=O)c3ccco3)cc2)c1	HCMV antiviral -77.7 (no result: LASV entry inh)
CCCc1nc(SCC(=O)N2CCOCC2)c2c(C)c(C)sc2n1	HCMV antiviral -77.7, MARV entry inh inconclusive
Cc1ccc(C(=O)N2CCCC(N3CCN(c4ccccc4C)CC3)C2)c(=O)[nH]1 (stereo not drawn)	HCMV antiviral -69.7 (no result: LASV entry inh, MARV entry inh)
O=C(CC1C[C@H](C(=O)N2CCCCC2)[C@@]2(CCc3ccccc3)c3[nH]c4ccccc4c3CCN2C1=O)NCc1ccco1 (stereo partly drawn)	none (no result: LASV entry inh, MARV entry inh)
CC(=O)Oc1c(/C=C(\C#N)C(N)=O)[nH]c2ccccc12	LASV entry inh 16µM, MARV entry inh inconclusive, HCV inhibitor inconclusive
O=CN1N=C(c2ccccc2)CC1c1ccc(Cl)cc1 (stereo not drawn)	FMDV inh inconclusive, MARV entry inh inconclusive (no result: SARS PLP yeast)
COc1cc2c(cc1OC)C(C1C(=O)CCCC1=O)N(C(=O)CCl)CC2 (stereo not drawn)	none
CCCCn1nc(C(=O)Nc2ccc3c(c2)OCCO3)c2ccccc2c1=O	HCMV antiviral -69, HCV inhibitor inconclusive (no result: LASV entry inh, MARV entry inh)
O=C(NCCc1ccncc1)Nc1ccccc1Cl	none (no result: FMDV inh)
O=C(NC1=NCCS1)c1csc2ccccc12	LASV entry inh inconclusive, HCV inhibitor 7.08µM
CCC(Oc1ccccc1OC)C(=O)N1CC(=O)Nc2ccccc21 (stereo not drawn)	HCMV antiviral -74.5
Cc1ccc(C)c(N2CCN(C(=O)C3CCN(c4nc(-c5ccc(C(C)C)cc5)no4)CC3)CC2)c1	HCMV antiviral -63, LASV entry inh inconclusive, FMDV inh inconclusive (no result: SARS PLP yeast, MARV entry inh, HCV inhibitor)
O=C(NCc1ccccc1Cl)c1ccc(-n2cnc3cccnc32)cc1	HCMV antiviral -94 (no result: SARS PLP yeast, MARV entry inh, HCV inhibitor)
CCN(CC)S(=O)(=O)c1ccc2c(c1)nc(CCC(=O)O)n2CC	none
Clc1cccc(-c2cc3nc4c(c(NCc5ccco5)n3n2)CCCC4)c1	HCV inhibitor 10µM (no result: FMDV inh)
O=C1/C(=C/c2cccnc2)CCc2c1[nH]c1ccccc21	HCMV antiviral -76, MARV entry inh inconclusive
N#Cc1ccccc1COc1ccc(/C=C/C(=O)O)cc1	HCMV antiviral -71.0, LASV entry inh inconclusive, MARV entry inh inconclusive
